{"source": "PubChem BioAssay", "key": {"[1]": {"assay": "growth inhibition of DIPG glioma cells, dose response, cell-based, SU-DIPG-XVII, MIPE5.0, CellTiter-Glo, qHTS (AID 1347060; cut-off not given, nearly all actives have AC50 up to about 26 µM;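 as to AC50: cells exposed to compound for 48 hours before viability readout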)", "settings": "SU-DIPG-XVII viability, CellTiter-Glo ATP luminescence"}, "[2]": {"assay": "growth inhibition of DIPG glioma cells, dose response, cell-based, SU-DIPG-XIII, MIPE4.0, CellTiter-Glo, qHTS (AID 1347061; cut-off not given, nearly all actives have AC50 up to about 37 µM;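 also: cells exposed to compound for 48 hours before readout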)", "settings": "SU-DIPG-XIII viability, CellTiter-Glo ATP luminescence"}, "[3]": {"assay": "growth inhibition of DIPG glioma cells, dose response, cell-based, JHH-DIPG-1, MIPE4.0, CellTiter-Glo, qHTS (AID 1347062; cut-off not given, nearly all actives have AC50 up to about 27 µM;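 as to AC50: cells exposed to compound for two days before readout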)", "settings": "JHH-DIPG-1 viability, CellTiter-Glo ATP luminescence"}, "[4]": {"assay": "growth inhibition of DIPG glioma cells, dose response, cell-based, SU-DIPG-IV, MIPE4.0, CellTiter-Glo, qHTS (AID 1347063; cut-off not given, nearly all actives have AC50 up to about 30 µM;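 also: compound exposure lasted 48 hours before the viability readout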)", "settings": "SU-DIPG-IV viability, CellTiter-Glo ATP luminescence"}, "[5]": {"assay": "growth inhibition of DIPG glioma cells, dose response, cell-based, SU-DIPG-XIII, MIPE5.0, CellTiter-Glo, qHTS (AID 1347064; cut-off not given, nearly all actives have AC50 up to about 23 µM;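 as to AC50: cells exposed to compound for 48 hours before the viability read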)", "settings": "SU-DIPG-XIII viability, CellTiter-Glo ATP luminescence"}, "[6]": {"assay": "viability loss in pontine glioma line – cell-based, SU-DIPG-XXV, MIPE5.0, CellTiter-Glo, qHTS, dose response (AID 1347065; cut-off not given, nearly all actives have AC50 up to about 26 µM;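 also: cells exposed to compound for 48 hours before ATP readout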)", "settings": "CellTiter-Glo ATP luminescence"}, "[7]": {"assay": "SU-DIPG-VI glioma cell viability, MIPE4.0 library, CellTiter-Glo luminescence, qHTS (AID 1347066; cut-off not given, nearly all actives have AC50 up to about 30 µM;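 also: cells exposed to compound for 48 hours before readout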)", "settings": "CellTiter-Glo ATP luminescence"}, "[8]": {"assay": "JHH-DIPG-1 glioma cell viability, MIPE5.0 library, CellTiter-Glo luminescence, qHTS (AID 1347067; cut-off not given, nearly all actives have AC50 up to about 26 µM;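 also: cells exposed to compound for 48 hours before readout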)", "settings": "JHH-DIPG-1 glioma viability, CellTiter-Glo ATP luminescence"}, "[9]": {"assay": "SU-DIPG-XXV glioma cell viability, MIPE5.0 library, qHTS (AID 1347068; cut-off not given, nearly all actives have IC50 up to about 30 µM;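 as to IC50: cells exposed to compound for 48 hours before viability readout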)"}, "[10]": {"assay": "ovarian cancer cell viability with rucaparib, profiling panel, oncology-focused library, rucaparib conditional (AID 1508598)", "settings": "patient-derived ovarian cancer cells, CellTiter-Glo viability, 144 h, stronger effect = lower value"}, "[11]": {"assay": "sensitizers of A549 cells to miR-34 induction, primary screen, imaging, A549 dox-inducible miR-34, nuclei and caspase counts (AID 1347080;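 active = compounds whose cell count with miR-34 switched on is under 0.7 times the count with it off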)", "settings": "A549 miR-34 inducible, Hoechst nuclei count, 48 h"}, "[12]": {"assay": "survival rescue of mitochondrial mutant cells in low glucose, primary screen, MELAS cybrids, Rieske KO mouse fibroblasts, CellTiter-Glo (AID 1508586;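 active = mean z-score across replicates of 1.96 or higher in either the MELAS or the Rieske mutant cell line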;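 also: z relative to plate mean and SD of compound and empty wells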)"}, "[13]": {"settings": "stronger effect = lower value, cell number ratio, induced over uninduced"}, "[14]": {"settings": "measured here: relative caspase fold change +Dox/-Dox"}, "[15]": {"settings": "measured here: total cells with miR-34 induction, stronger effect = lower value"}, "[16]": {"settings": "measured here: total cells without miR-34 induction"}, "[17]": {"settings": "MELAS cybrid survival, CellTiter-Glo 48 h, stronger effect = higher value"}, "[18]": {"settings": "Rieske KO mouse fibroblast survival, CellTiter-Glo 72 h"}}, "note": "Records with an inconclusive call do not appear. Active and inactive are the calls of the source.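 The calls were made as follows, unless noted: active = normalized viability below 100% at a tested concentration; inactive = the rest.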", "data": [{"compound": "Cc1cc(N2CCOCC2)cc2[nH]c(-c3c(NC[C@@H](O)c4cccc(Cl)c4)cc[nH]c3=O)nc12", "values": [{"measurement": "AC50", "setting": "[1]", "value": "742 nM (active)"}, {"measurement": "AC50", "setting": "[2]", "value": "1480 nM (active)"}, {"measurement": "AC50", "setting": "[3]", "value": "13200 nM (active)"}, {"measurement": "AC50", "setting": "[4]", "value": "7430 nM (active)"}, {"measurement": "AC50", "setting": "[5]", "value": "209 nM (active)"}, {"measurement": "AC50", "setting": "[6]", "value": "263 nM (active)"}, {"measurement": "AC50", "setting": "[7]", "value": "52.6 nM (active)"}, {"measurement": "AC50", "setting": "[8]", "value": "3720 nM (active)"}, {"measurement": "outcome", "setting": "[9]", "value": "inactive"}, {"measurement": "viability", "setting": "[10]; at 0.000305 µM, OCI-C5x cells, with rucaparib 10 µM, 100% = cells with rucaparib alone", "value": "117% (inactive)"}, {"measurement": "viability", "setting": "[10]; at 0.000305 µM, OCI-C5x cells, without rucaparib", "value": "119% (inactive)"}, {"measurement": "viability", "setting": "[10]; at 0.000305 µM, OCI-P5x cells, with rucaparib 20 µM, 100% = cells with rucaparib alone", "value": "135% (inactive)"}, {"measurement": "viability", "setting": "[10]; at 0.000305 µM, OCI-P5x cells, without rucaparib", "value": "99.5% (active)"}, {"measurement": "viability", "setting": "[10]; at 0.00122 µM, OCI-C5x cells, with rucaparib 10 µM, 100% = cells with rucaparib alone", "value": "126% (inactive)"}, {"measurement": "viability", "setting": "[10]; at 0.00122 µM, OCI-C5x cells, without rucaparib", "value": "114% (inactive)"}, {"measurement": "viability", "setting": "[10]; at 0.00122 µM, OCI-P5x cells, with rucaparib 20 µM, 100% = cells with rucaparib alone", "value": "133% (inactive)"}, {"measurement": "viability", "setting": "[10]; at 0.00122 µM, OCI-P5x cells, without rucaparib", "value": "97.6% (active)"}, {"measurement": "viability", "setting": "[10]; at 0.00488 µM, OCI-C5x cells, with rucaparib 10 µM, 100% = cells with rucaparib alone", "value": "123% (inactive)"}, {"measurement": "viability", "setting": "[10]; at 0.00488 µM, OCI-C5x cells, without rucaparib", "value": "109% (inactive)"}, {"measurement": "viability", "setting": "[10]; at 0.00488 µM, OCI-P5x cells, with rucaparib 20 µM, 100% = cells with rucaparib alone", "value": "130% (inactive)"}, {"measurement": "viability", "setting": "[10]; at 0.00488 µM, OCI-P5x cells, without rucaparib", "value": "98.9% (active)"}, {"measurement": "viability", "setting": "[10]; at 0.0195 µM, OCI-C5x cells, with rucaparib 10 µM, 100% = cells with rucaparib alone", "value": "119% (inactive)"}, {"measurement": "viability", "setting": "[10]; at 0.0195 µM, OCI-C5x cells, without rucaparib", "value": "118% (inactive)"}, {"measurement": "viability", "setting": "[10]; at 0.0195 µM, OCI-P5x cells, with rucaparib 20 µM, 100% = cells with rucaparib alone", "value": "133% (inactive)"}, {"measurement": "viability", "setting": "[10]; at 0.0195 µM, OCI-P5x cells, without rucaparib", "value": "96.1% (active)"}, {"measurement": "viability", "setting": "[10]; at 0.0781 µM, OCI-C5x cells, with rucaparib 10 µM, 100% = cells with rucaparib alone", "value": "126% (inactive)"}, {"measurement": "viability", "setting": "[10]; at 0.0781 µM, OCI-C5x cells, without rucaparib", "value": "123% (inactive)"}, {"measurement": "viability", "setting": "[10]; at 0.0781 µM, OCI-P5x cells, with rucaparib 20 µM, 100% = cells with rucaparib alone", "value": "118% (inactive)"}, {"measurement": "viability", "setting": "[10]; at 0.0781 µM, OCI-P5x cells, without rucaparib", "value": "83.6% (active)"}, {"measurement": "viability", "setting": "[10]; at 0.313 µM, OCI-C5x cells, with rucaparib 10 µM, 100% = cells with rucaparib alone", "value": "123% (inactive)"}, {"measurement": "viability", "setting": "[10]; at 0.313 µM, OCI-C5x cells, without rucaparib", "value": "123% (inactive)"}, {"measurement": "viability", "setting": "[10]; at 0.313 µM, OCI-P5x cells, with rucaparib 20 µM, 100% = cells with rucaparib alone", "value": "79.9% (active)"}, {"measurement": "viability", "setting": "[10]; at 0.313 µM, OCI-P5x cells, without rucaparib", "value": "66.6% (active)"}, {"measurement": "viability", "setting": "[10]; at 1.25 µM, OCI-C5x cells, with rucaparib 10 µM, 100% = cells with rucaparib alone", "value": "133% (inactive)"}, {"measurement": "viability", "setting": "[10]; at 1.25 µM, OCI-C5x cells, without rucaparib", "value": "126% (inactive)"}, {"measurement": "viability", "setting": "[10]; at 1.25 µM, OCI-P5x cells, with rucaparib 20 µM, 100% = cells with rucaparib alone", "value": "41.4% (active)"}, {"measurement": "viability", "setting": "[10]; at 1.25 µM, OCI-P5x cells, without rucaparib", "value": "53.5% (active)"}, {"measurement": "viability", "setting": "[10]; at 5 µM, OCI-C5x cells, with rucaparib 10 µM, 100% = cells with rucaparib alone", "value": "37.3% (active)"}, {"measurement": "viability", "setting": "[10]; at 5 µM, OCI-C5x cells, without rucaparib", "value": "80.4% (active)"}, {"measurement": "viability", "setting": "[10]; at 5 µM, OCI-P5x cells, with rucaparib 20 µM, 100% = cells with rucaparib alone", "value": "0.53% (active)"}, {"measurement": "viability", "setting": "[10]; at 5 µM, OCI-P5x cells, without rucaparib", "value": "12.5% (active)"}]}, {"compound": "COc1cc2c(cc1OC)C1CC(=O)C(CC(C)C)CN1CC2", "note": "(centres undefined)", "values": [{"measurement": "outcome", "setting": "[1]", "value": "inactive"}, {"measurement": "outcome", "setting": "[2]", "value": "inactive"}, {"measurement": "outcome", "setting": "[3]", "value": "inactive"}, {"measurement": "outcome", "setting": "[4]", "value": "inactive"}, {"measurement": "outcome", "setting": "[5]", "value": "inactive"}, {"measurement": "outcome", "setting": "[6]", "value": "inactive"}, {"measurement": "outcome", "setting": "[7]", "value": "inactive"}, {"measurement": "outcome", "setting": "[8]", "value": "inactive"}, {"measurement": "outcome", "setting": "[9]", "value": "inactive"}, {"measurement": "fold change", "setting": "[11]; [13]", "value": "0.996 (inactive)"}, {"measurement": "fold change", "setting": "[11]; [14]", "value": 0.689}, {"measurement": "cell count", "setting": "[11]; [15]", "value": 9770}, {"measurement": "cell count", "setting": "[11]; [16]", "value": 9800}]}, {"compound": "CC(C)(OCc1nn(Cc2ccccc2)c2ccccc12)C(=O)O", "values": [{"measurement": "outcome", "setting": "[1]", "value": "inactive"}, {"measurement": "outcome", "setting": "[2]", "value": "inactive"}, {"measurement": "outcome", "setting": "[3]", "value": "inactive"}, {"measurement": "outcome", "setting": "[4]", "value": "inactive"}, {"measurement": "outcome", "setting": "[5]", "value": "inactive"}, {"measurement": "outcome", "setting": "[6]", "value": "inactive"}, {"measurement": "outcome", "setting": "[7]", "value": "inactive"}, {"measurement": "outcome", "setting": "[8]", "value": "inactive"}, {"measurement": "outcome", "setting": "[9]", "value": "inactive"}, {"measurement": "fold change", "setting": "[11]; [13]", "value": "0.935 (inactive)"}, {"measurement": "fold change", "setting": "[11]; [14]", "value": 0.724}, {"measurement": "cell count", "setting": "[11]; [15]", "value": 9310}, {"measurement": "cell count", "setting": "[11]; [16]", "value": 9960}, {"measurement": "z-score", "setting": "[12]; [17]", "value": "-0.401 (inactive)"}, {"measurement": "z-score", "setting": "[12]; [18]", "value": -0.561}]}, {"compound": "COc1ccc(-c2ccc3ncc4c(c3c2)n(-c2ccc(N3CCNCC3)c(C(F)(F)F)c2)c(=O)n4C)cn1", "values": [{"measurement": "AC50", "setting": "[1]", "value": "105 nM (active)"}, {"measurement": "AC50", "setting": "[2]", "value": "46.9 nM (active)"}, {"measurement": "AC50", "setting": "[3]", "value": "66.2 nM (active)"}, {"measurement": "AC50", "setting": "[4]", "value": "18.7 nM (active)"}, {"measurement": "AC50", "setting": "[5]", "value": "118 nM (active)"}, {"measurement": "AC50", "setting": "[6]", "value": "52.5 nM (active)"}, {"measurement": "AC50", "setting": "[7]", "value": "187 nM (active)"}, {"measurement": "AC50", "setting": "[8]", "value": "235 nM (active)"}, {"measurement": "IC50", "setting": "[9]", "value": "590 nM (active)"}, {"measurement": "fold change", "setting": "[11]; [13]", "value": "0.93 (inactive)"}, {"measurement": "fold change", "setting": "[11]; [14]", "value": 1.48}, {"measurement": "cell count", "setting": "[11]; [15]", "value": 603}, {"measurement": "cell count", "setting": "[11]; [16]", "value": 648}, {"measurement": "z-score", "setting": "[12]; [17]", "value": "0.639 (inactive)"}, {"measurement": "z-score", "setting": "[12]; [18]", "value": -3.7}]}]}
